This passage reports growth inhibition results from PubChem BioAssay (NCI).

The nature of assay [1]: NCI Yeast Anticancer Drug Screen. Data for the rad50 strain (AID 155).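 Note: 0% = growth of vehicle-only cultures of the same strain.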 Particulars: S. cerevisiae rad50 strain growth inhibition, stronger effect = higher value. The essentials: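 A DNA repair-deficient yeast mutant serves as the test organism; compound-induced growth inhibition is calculated against vehicle-treated cells.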
Assay [2] is described as follows: NCI Yeast Anticancer Drug Screen. Data for the mec2-1 strain (AID 157). Particulars: S. cerevisiae mec2-1 strain, stronger effect = higher value. An outline of the steps: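 Yeast mec2-1 mutant treated with compound. Readout: growth inhibition vs vehicle controls.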
Assay [3] in a line: NCI Yeast Anticancer Drug Screen. Data for the sgs1 mgt1 strain (AID 161).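 Note: 0% = growth of cultures given vehicle only.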 Particulars: S. cerevisiae sgs1 mgt1 strain, stronger effect = higher value. The essentials:
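Inhibition of yeast growth, normalised to vehicle-treated controls, is reported for a strain bearing genetic alterations in DNA damage repair.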

Assay [4] is described as follows: NCI Yeast Anticancer Drug Screen. Data for the cln2 rad14 strain (AID 165).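 Note: 0% = growth equal to vehicle treated cultures.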 To be noted: S. cerevisiae cln2 rad14 strain, stronger effect = higher value. The essentials:
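cln2 rad14 yeast strain; compound exposure; growth inhibition read vs vehicle controls.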

A short description of assay [5]: NCI Yeast Anticancer Drug Screen. Data for the bub3 strain (AID 167). Particulars: S. cerevisiae bub3 mutant strain, stronger effect = higher value. The essentials:
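Inhibition values come from growth of compound-treated mutant yeast normalised to vehicle-treated controls.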

The nature of assay [6]: NCI Yeast Anticancer Drug Screen. Data for the mlh1 rad18 strain (AID 175). Particulars: S. cerevisiae mlh1 rad18 strain growth inhibition, stronger effect = higher value. The essentials: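 Yeast w/ defined DNA-repair lesions; compound exposure; growth vs vehicle controls → % inhibition.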
The mark [7] stands for this setting: at 5.0 µM (retest, dose inferred, filed as 0.5).
Where [8] appears, read: at 50.0 µM (retest, dose inferred, filed as 5.0).

The panel holds about 79,000 compounds, 15% with a hit somewhere; the sample as a whole holds those more often. Values without a mark were called inactive. The source made the active and inactive calls. Cut-off read from the data, not from the text of the source: active = growth inhibition above about 70%; inactive = the rest.

`COc1ccc(-c2cn(-c3ccccc3)c3ncnc(N)c23)cc1`: the growth inhibition in assay [1] (setting [7]) is 5%; in assay [1] (setting [8]), 18%; in assay [1] (at 50.0 µM) it was 24.1%; in assay [2] (setting [7]) it was 5%; in assay [2] (setting [8]), 23%; in assay [2] (at 50.0 µM), 11.8%. Also, the growth inhibition in assay [3] (setting [7]) was 10%; in assay [3] (setting [8]), 52%; in assay [3] (at 50.0 µM), 79.5% (active); in assay [4] (setting [7]), 1%; in assay [4] (setting [8]), 0%; in assay [4] (at 50.0 µM), 33.8%. Further, the growth inhibition is 2% in assay [5] (setting [7]); 9% in assay [5] (setting [8]); -15.4% in assay [5] (at 50.0 µM); -2% in assay [6] (setting [7]); 14% in assay [6] (setting [8]); 17.6% in assay [6] (at 50.0 µM).

In the case of `COc1cc(-c2ccc(-[n+]3nc(Cc4ccc5c(c4)OCO5)nn3-c3ccccc3)c(OC)c2)ccc1-[n+]1nc(Cc2ccc3c(c2)OCO3)nn1-c1ccccc1`, the growth inhibition in assay [1] (setting [7]) was 4%; in assay [1] (setting [8]) it was 41%; in assay [1] (at 50.0 µM), 68.8%; in assay [2] (setting [7]) it was 1%; in assay [2] (setting [8]), 46%; in assay [2] (at 50.0 µM), 91.9% (active). The growth inhibition in assay [3] (setting [7]) is 1%; in assay [3] (setting [8]), 49%; in assay [3] (at 50.0 µM), 92.6% (active); in assay [4] (setting [7]) it was 2%; in assay [4] (setting [8]) it was 22%; in assay [4] (at 50.0 µM), 37.1%. Besides, the growth inhibition in assay [5] (setting [7]) was -1%; in assay [5] (setting [8]) it was 60%; in assay [5] (at 50.0 µM) it was 83.4% (active); in assay [6] (setting [7]) it was 2%; in assay [6] (setting [8]), 79% (active); in assay [6] (at 50.0 µM) it was 91.4% (active).

Turning to `O=C(NCCCN1CC2CCCC2C1)C(C1CCCCC1)C1CCCCC1` (stereo not given), the growth inhibition was -5% in assay [1] (setting [7]); 94% (active) in assay [1] (setting [8]); 99.6% (active) in assay [1] (at 50.0 µM); -12% in assay [2] (setting [7]); 76% (active) in assay [2] (setting [8]); 99.5% (active) in assay [2] (at 50.0 µM). Also, the growth inhibition in assay [3] (setting [7]) was -9%; in assay [3] (setting [8]), 92% (active); in assay [3] (at 50.0 µM), 99.5% (active); in assay [4] (setting [7]), 0%; in assay [4] (setting [8]), 98% (active); in assay [4] (at 50.0 µM), 99.2% (active). For the same compound, the growth inhibition in assay [5] (setting [7]) was -22%; in assay [5] (setting [8]), 99% (active); in assay [5] (at 50.0 µM), 99.5% (active); in assay [6] (setting [7]) it was -3%; in assay [6] (setting [8]), 96% (active); in assay [6] (at 50.0 µM) it was 99.5% (active).

`NC(=S)n1nc(-c2ccccc2)c(N=Nc2ccccc2Cl)c1-c1ccccc1`: the growth inhibition in assay [1] (setting [7]) was 3%; in assay [1] (setting [8]), 84% (active); in assay [1] (at 50.0 µM) it was 94.8% (active); in assay [2] (setting [7]), 0%; in assay [2] (setting [8]) it was 58%; in assay [2] (at 50.0 µM) it was 55.5%. In addition, the growth inhibition in assay [3] (setting [7]) was 1%; in assay [3] (setting [8]), 83% (active); in assay [3] (at 50.0 µM), 72.9% (active); in assay [4] (setting [7]) it was 21%; in assay [4] (setting [8]), 92% (active); in assay [4] (at 50.0 µM), 73.9% (active). For the same compound, the growth inhibition is 16% in assay [5] (setting [7]); 92% (active) in assay [5] (setting [8]); 93.7% (active) in assay [5] (at 50.0 µM); 2% in assay [6] (setting [7]); 71% (active) in assay [6] (setting [8]); 90.6% (active) in assay [6] (at 50.0 µM).

With `Cc1nn(C(=S)S)c(C)c1N=Nc1cccc(F)c1`, the growth inhibition in assay [1] (setting [7]) is 15%; in assay [1] (setting [8]), 29%; in assay [1] (at 50.0 µM), 88.2% (active); in assay [2] (setting [7]), -1%; in assay [2] (setting [8]) it was 18%; in assay [2] (at 50.0 µM) it was 46.1%. The growth inhibition was 5% in assay [3] (setting [7]); -1% in assay [3] (setting [8]); 88.6% (active) in assay [3] (at 50.0 µM); 1% in assay [4] (setting [7]); 5% in assay [4] (setting [8]); 24.4% in assay [4] (at 50.0 µM). Also, the growth inhibition is -1% in assay [5] (setting [7]); 7% in assay [5] (setting [8]); 72.5% (active) in assay [5] (at 50.0 µM); -1% in assay [6] (setting [7]); 21% in assay [6] (setting [8]); 90% (active) in assay [6] (at 50.0 µM).

With `O=C(c1ccccc1)c1cccc2ccccc12`, the growth inhibition in assay [1] (setting [7]) was 5%; in assay [1] (setting [8]), 29%; in assay [1] (at 50.0 µM) it was 56.2%; in assay [2] (setting [7]), -5%; in assay [2] (setting [8]), -2%; in assay [2] (at 50.0 µM), 43%. Besides, the growth inhibition in assay [3] (setting [7]) is -2%; in assay [3] (setting [8]) it was 30%; in assay [3] (at 50.0 µM) it was 52.2%; in assay [4] (setting [7]), -2%; in assay [4] (setting [8]), -24%; in assay [4] (at 50.0 µM), -14.3%. Further, the growth inhibition in assay [5] (setting [7]) was 16%; in assay [5] (setting [8]), 27%; in assay [5] (at 50.0 µM), 49.7%; in assay [6] (setting [7]), -1%; in assay [6] (setting [8]), 14%; in assay [6] (at 50.0 µM), 88.2% (active).

Consider `N#CS/C=C/SC#N`, for which the growth inhibition is 99% (active) in assay [1] (setting [7]); 99% (active) in assay [1] (setting [8]); 99.5% (active) in assay [1] (at 50.0 µM); 100% (active) in assay [2] (setting [7]); 100% (active) in assay [2] (setting [8]); 99.5% (active) in assay [2] (at 50.0 µM). Moreover, the growth inhibition in assay [3] (setting [7]) was 99% (active); in assay [3] (setting [8]), 99% (active); in assay [3] (at 50.0 µM), 99.5% (active); in assay [4] (setting [7]), 99% (active); in assay [4] (setting [8]) it was 100% (active); in assay [4] (at 50.0 µM), 99.1% (active). Also, the growth inhibition was 100% (active) in assay [5] (setting [7]); 99% (active) in assay [5] (setting [8]); 99% (active) in assay [5] (at 50.0 µM); 99% (active) in assay [6] (setting [7]); 100% (active) in assay [6] (setting [8]); 99.5% (active) in assay [6] (at 50.0 µM).

Consider `COC(=O)CC1c2cc(OC)c3cccc(OC)c3c2CCC1(C)C(=O)OC` (stereo not given), for which the growth inhibition in assay [1] (setting [7]) is 94% (active); in assay [1] (setting [8]), 89% (active); in assay [1] (at 50.0 µM), 45.8%; in assay [2] (setting [7]) it was 94% (active); in assay [2] (setting [8]), 90% (active); in assay [2] (at 50.0 µM), 18.4%. Besides, the growth inhibition is 95% (active) in assay [3] (setting [7]); 95% (active) in assay [3] (setting [8]); 93.2% (active) in assay [3] (at 50.0 µM); 91% (active) in assay [4] (setting [7]); 90% (active) in assay [4] (setting [8]); 73% (active) in assay [4] (at 50.0 µM). Also, the growth inhibition in assay [5] (setting [7]) is 95% (active); in assay [5] (setting [8]) it was 90% (active); in assay [5] (at 50.0 µM) it was 77.2% (active); in assay [6] (setting [7]) it was 94% (active); in assay [6] (setting [8]), 91% (active); in assay [6] (at 50.0 µM), 13.7%.

Consider `CCOC(=O)/C(=C\c1ccccc1)C(=O)CCN1CCOCC1`, for which the growth inhibition is 37% in assay [1] (setting [7]); 99% (active) in assay [1] (setting [8]); 95.5% (active) in assay [1] (at 50.0 µM); 24% in assay [2] (setting [7]); 99% (active) in assay [2] (setting [8]); 84.5% (active) in assay [2] (at 50.0 µM). Also, the growth inhibition in assay [3] (setting [7]) is 12%; in assay [3] (setting [8]), 99% (active); in assay [3] (at 50.0 µM) it was 41%; in assay [4] (setting [7]), 45%; in assay [4] (setting [8]), 99% (active); in assay [4] (at 50.0 µM) it was 75.9% (active). Besides, the growth inhibition was 20% in assay [5] (setting [7]); 99% (active) in assay [5] (setting [8]); 76% (active) in assay [5] (at 50.0 µM); 10% in assay [6] (setting [7]); 99% (active) in assay [6] (setting [8]); 84.8% (active) in assay [6] (at 50.0 µM).

As for `CCc1ccccc1NC1=C(Cl)C(=O)c2ccccc2C1=O`, the growth inhibition in assay [1] (setting [7]) is 99% (active); in assay [1] (setting [8]), 98% (active); in assay [1] (at 50.0 µM), -1.85%; in assay [2] (setting [7]) it was 100% (active); in assay [2] (setting [8]), 99% (active); in assay [2] (at 50.0 µM), 10.8%. Moreover, the growth inhibition in assay [3] (setting [7]) was 100% (active); in assay [3] (setting [8]), 99% (active); in assay [3] (at 50.0 µM) it was 1.85%; in assay [4] (setting [7]), 77% (active); in assay [4] (setting [8]), 99% (active); in assay [4] (at 50.0 µM), -20.3%. Also, the growth inhibition was 99% (active) in assay [5] (setting [7]); 99% (active) in assay [5] (setting [8]); -0.2% in assay [5] (at 50.0 µM); 99% (active) in assay [6] (setting [7]); 98% (active) in assay [6] (setting [8]); 10% in assay [6] (at 50.0 µM).
